# From PubChem BioAssay (NCI)
# The panel holds about 83,000 compounds, 20% with a hit somewhere; the sample as a whole holds those more often.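 Testing used 96-well plates and a 48-hour single-concentration exposure. Example: -40 means 40% of the starting cells died.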 Active and inactive are the calls of the source. How the source made its calls: active means growth percent below 10; inactive means the rest.
# Test system: M14 melanoma
# Assay: NCI-60 one-dose screen, 48 h (100 = growth as untreated, 0 = no growth, -100 = all killed)
# Settings: 10 µM unless noted
row,Compound,growth
1,COc1ccc(C2CC(c3ccc(OC)c(OC)c3)=NN2C(=O)c2cc(OC)c(OC)c(OC)c2)c(OC)c1 (centres undefined),63.9% (inactive)
2,CCOC(=O)c1c2c(c(C)n1Cc1ccc(OC)cc1)-c1nc(N)ncc1CC2,106% (inactive)
3,O=C1N(C2CCCCC2)C(=O)N1C1CCCCC1,30.4% (inactive)
4,O=c1ccn(C2OC(CO)C(O)C2F)c(=O)[nH]1 (centres undefined),108% (inactive)
5,CCCn1cnc2c1c(=O)n(CCCCC(C)=O)c(=O)n2C,104% (inactive)
6,CCCCc1nc(Cl)c(CO)n1Cc1ccc(-c2ccccc2-c2nn[nH]n2)cc1,101% (inactive)
7,COc1ccc(C2CC(c3cccc(Nc4ccnc5cc(Cl)ccc45)c3)=NN2C=O)cc1 (centres undefined),25.2% (inactive)
8,O=c1c(O)cccn1CCCNCCCN(CCCn1cccc(O)c1=O)CCCn1cccc(O)c1=O,103% (inactive)
9,COc1ccc2nc(-c3ccc(-n4cncc4-c4ccc(OC)c(N)c4)cc3)sc2c1,110% (inactive)
10,Cc1cc(NC(=O)Nc2cc(Cl)ccc2C)no1,109% (inactive)
11,O=C1NCN(c2ccccc2)C12CCN(CCCC(c1ccc(F)cc1)c1ccc(F)cc1)CC2,9.99% (active)
12,CCC(O)C(C)(C)C (centres undefined),105% (inactive)
13,COc1ncc(-c2ccc3nccc(C#CCN4CCN(S(C)(=O)=O)CC4)c3c2)cc1NS(=O)(=O)c1ccc(F)cc1F,-2.97% (active)
14,O=C(Nc1ccc(Cl)cc1)c1cc2c(cc1O)[nH]c1ccccc12,31% (inactive)
15,O=C1c2ccccc2C(=O)c2c1cccc2-n1nnc2ccccc21,127% (inactive)
16,Cc1nn(-c2ccccc2)c2c1oc(=O)c1cc(Cl)ccc12,92.6% (inactive)
17,CCC1=C(c2ccc(OC)cc2)C(C)(C)Oc2c1ccc(O)c2CN1CCCC1,-75.8% (active)
18,O=C(NCCc1ccccc1)C1CCC(=O)N1Cc1ccc(Br)cc1 (centres undefined),104% (inactive)
19,N#Cc1ccc(NC(=O)Nc2ccc(Oc3ccc(NC(=O)Nc4ccc(C#N)cc4)cc3)cc2)cc1,26.2% (inactive)

row,Compound,growth
1,COc1ccc2c(c1)C(=O)c1c-2c(OCCN(C)C)nc2cc(OC)ccc12,11.6% (inactive)
2,O=C(Nc1cccc([N+](=O)[O-])c1)c1cccc(C(=O)Nc2cccc([N+](=O)[O-])c2)c1,85.4% (inactive)
3,CCCCCCCCCCCCCCCCCC1=NC(C)(C)CN1CCO,-74.7% (active)
4,COc1ccc(OC)c(NC(=O)c2cc3oc4ccccc4c3cc2O)c1,95.7% (inactive)
5,CN1C(=O)/C(=C/c2nc(-c3cccc(F)c3)n3ccccc23)c2ccccc21,73.1% (inactive)
6,O=C(CN1CCCCC1)Sc1nnc2sc3ccccc3n12,98% (inactive)
7,C[C@]12CC[C@@H]3c4ccc(O)c([N+](=O)[O-])c4CC[C@H]3[C@@H]1CC[C@@H]2NS(=O)(=O)c1cccc(Br)c1,43.4% (inactive)
8,Cc1ccsc1/C=C/C1=NCCCN1C,100% (inactive)
9,CCCCCCCCCCSc1ncnc2nc[nH]c12,94% (inactive)
10,C[n+]1c2ccccc2c(NC2CCNCC2)c2[nH]c3ccccc3c21,60.1% (inactive)
11,COc1cccc2c1O/C(=C\c1c([N+](=O)[O-])ncn1C)C2=O,103% (inactive)
12,CC[C@@H]1OC(=O)[C@H](C)[C@@H](O[C@H]2C[C@@](C)(OC)[C@@H](O)[C@H](C)O2)[C@H](C)[C@@H](O[C@@H]2O[C@H](C)C[C@H](N(C)C)[C@H]2O)[C@](C)(O)C[C@@H](C)[C@@H]2N[C@@H](COCCOC)O[C@H]([C@H]2C)[C@]1(C)O,99.7% (inactive)
13,O=C1C[C@@H]2/C(=C(O)\C=C\c3ccccc3)C(=O)C=C[C@@H]2O1,-65.9% (active)
14,Cc1cc2c(cc1[N+](=O)[O-])NC(CNC(C)C)CC2 (centres undefined),92% (inactive)
15,CCCCN(CCCC)CCCOC(=O)c1ccc(N)cc1,93.7% (inactive)
16,C=C(C[C@](O)(C(=O)/C=C/c1ccc(Cl)cc1)C(=O)OC)c1ccccc1,84.1% (inactive)
17,CCN1C[C@@H](C)n2c(c(O)c3c(=O)n(Cc4ccc(F)c(Cl)c4)nc(C(=O)NC)c32)C1=O,30.4% (inactive)
18,Cc1nnc(Nc2ccc(NC(=O)Nc3ccc(Cl)cc3)cc2)c2ccccc12,37.3% (inactive)

# Test system: HCT-15 colon
# Assay: as above
# Settings: 10 µM unless noted
row,Compound,growth
1,COc1ccc(C2CC(c3ccc(OC)c(OC)c3)=NN2C(=O)c2cc(OC)c(OC)c(OC)c2)c(OC)c1 (centres undefined),67.4% (inactive)
2,CCOC(=O)c1c2c(c(C)n1Cc1ccc(OC)cc1)-c1nc(N)ncc1CC2,113% (inactive)
3,O=C1N(C2CCCCC2)C(=O)N1C1CCCCC1,52.7% (inactive)
4,O=c1ccn(C2OC(CO)C(O)C2F)c(=O)[nH]1 (centres undefined),112% (inactive)
5,CCCn1cnc2c1c(=O)n(CCCCC(C)=O)c(=O)n2C,103% (inactive)
6,CCCCc1nc(Cl)c(CO)n1Cc1ccc(-c2ccccc2-c2nn[nH]n2)cc1,106% (inactive)
7,COc1ccc(C2CC(c3cccc(Nc4ccnc5cc(Cl)ccc45)c3)=NN2C=O)cc1 (centres undefined),27.8% (inactive)
8,O=c1c(O)cccn1CCCNCCCN(CCCn1cccc(O)c1=O)CCCn1cccc(O)c1=O,99.2% (inactive)
9,COc1ccc2nc(-c3ccc(-n4cncc4-c4ccc(OC)c(N)c4)cc3)sc2c1,97.4% (inactive)
10,Cc1cc(NC(=O)Nc2cc(Cl)ccc2C)no1,100% (inactive)
11,O=C1NCN(c2ccccc2)C12CCN(CCCC(c1ccc(F)cc1)c1ccc(F)cc1)CC2,49.6% (inactive)
12,CCC(O)C(C)(C)C (centres undefined),102% (inactive)
13,COc1ncc(-c2ccc3nccc(C#CCN4CCN(S(C)(=O)=O)CC4)c3c2)cc1NS(=O)(=O)c1ccc(F)cc1F,10.4% (inactive)
14,O=C(Nc1ccc(Cl)cc1)c1cc2c(cc1O)[nH]c1ccccc12,32% (inactive)
15,O=C1c2ccccc2C(=O)c2c1cccc2-n1nnc2ccccc21,102% (inactive)
16,Cc1nn(-c2ccccc2)c2c1oc(=O)c1cc(Cl)ccc12,99.4% (inactive)
17,CCC1=C(c2ccc(OC)cc2)C(C)(C)Oc2c1ccc(O)c2CN1CCCC1,8.13% (active)
18,O=C(NCCc1ccccc1)C1CCC(=O)N1Cc1ccc(Br)cc1 (centres undefined),108% (inactive)
19,N#Cc1ccc(NC(=O)Nc2ccc(Oc3ccc(NC(=O)Nc4ccc(C#N)cc4)cc3)cc2)cc1,32.1% (inactive)

row,Compound,growth
1,COc1ccc2c(c1)C(=O)c1c-2c(OCCN(C)C)nc2cc(OC)ccc12,-63.4% (active)
2,O=C(Nc1cccc([N+](=O)[O-])c1)c1cccc(C(=O)Nc2cccc([N+](=O)[O-])c2)c1,85.5% (inactive)
3,CCCCCCCCCCCCCCCCCC1=NC(C)(C)CN1CCO,-55.4% (active)
4,COc1ccc(OC)c(NC(=O)c2cc3oc4ccccc4c3cc2O)c1,96.7% (inactive)
5,CN1C(=O)/C(=C/c2nc(-c3cccc(F)c3)n3ccccc23)c2ccccc21,93% (inactive)
6,O=C(CN1CCCCC1)Sc1nnc2sc3ccccc3n12,112% (inactive)
7,C[C@]12CC[C@@H]3c4ccc(O)c([N+](=O)[O-])c4CC[C@H]3[C@@H]1CC[C@@H]2NS(=O)(=O)c1cccc(Br)c1,26.7% (inactive)
8,Cc1ccsc1/C=C/C1=NCCCN1C,109% (inactive)
9,CCCCCCCCCCSc1ncnc2nc[nH]c12,82.4% (inactive)
10,C[n+]1c2ccccc2c(NC2CCNCC2)c2[nH]c3ccccc3c21,87.5% (inactive)
11,COc1cccc2c1O/C(=C\c1c([N+](=O)[O-])ncn1C)C2=O,91.4% (inactive)
12,CC[C@@H]1OC(=O)[C@H](C)[C@@H](O[C@H]2C[C@@](C)(OC)[C@@H](O)[C@H](C)O2)[C@H](C)[C@@H](O[C@@H]2O[C@H](C)C[C@H](N(C)C)[C@H]2O)[C@](C)(O)C[C@@H](C)[C@@H]2N[C@@H](COCCOC)O[C@H]([C@H]2C)[C@]1(C)O,109% (inactive)
13,O=C1C[C@@H]2/C(=C(O)\C=C\c3ccccc3)C(=O)C=C[C@@H]2O1,-7.83% (active)
14,Cc1cc2c(cc1[N+](=O)[O-])NC(CNC(C)C)CC2 (centres undefined),102% (inactive)
15,CCCCN(CCCC)CCCOC(=O)c1ccc(N)cc1,101% (inactive)
16,C=C(C[C@](O)(C(=O)/C=C/c1ccc(Cl)cc1)C(=O)OC)c1ccccc1,3.71% (active)
17,CCN1C[C@@H](C)n2c(c(O)c3c(=O)n(Cc4ccc(F)c(Cl)c4)nc(C(=O)NC)c32)C1=O,6.16% (active)
18,Cc1nnc(Nc2ccc(NC(=O)Nc3ccc(Cl)cc3)cc2)c2ccccc12,6.39% (active)
